Reference: the supplement of paper PMC3334620
Over roughly 33,000 sequences, “E-score (-0.5 to 0.5)” has its median near -0.012; the highest 2% begin near 0.29. The sample holds the highest values, similar sequences and a random draw of the others, so the mix is not that of the screen.

molecular target: T1, Ybr033w (UniProt P38073); test: PBM E-score (8-mer binding enrichment) (E-score (-0.5 to 0.5)); higher = stronger / more preferred TF binding; conditions: protein concentration: 200 nM; construct: GST-full length
T1 sequence: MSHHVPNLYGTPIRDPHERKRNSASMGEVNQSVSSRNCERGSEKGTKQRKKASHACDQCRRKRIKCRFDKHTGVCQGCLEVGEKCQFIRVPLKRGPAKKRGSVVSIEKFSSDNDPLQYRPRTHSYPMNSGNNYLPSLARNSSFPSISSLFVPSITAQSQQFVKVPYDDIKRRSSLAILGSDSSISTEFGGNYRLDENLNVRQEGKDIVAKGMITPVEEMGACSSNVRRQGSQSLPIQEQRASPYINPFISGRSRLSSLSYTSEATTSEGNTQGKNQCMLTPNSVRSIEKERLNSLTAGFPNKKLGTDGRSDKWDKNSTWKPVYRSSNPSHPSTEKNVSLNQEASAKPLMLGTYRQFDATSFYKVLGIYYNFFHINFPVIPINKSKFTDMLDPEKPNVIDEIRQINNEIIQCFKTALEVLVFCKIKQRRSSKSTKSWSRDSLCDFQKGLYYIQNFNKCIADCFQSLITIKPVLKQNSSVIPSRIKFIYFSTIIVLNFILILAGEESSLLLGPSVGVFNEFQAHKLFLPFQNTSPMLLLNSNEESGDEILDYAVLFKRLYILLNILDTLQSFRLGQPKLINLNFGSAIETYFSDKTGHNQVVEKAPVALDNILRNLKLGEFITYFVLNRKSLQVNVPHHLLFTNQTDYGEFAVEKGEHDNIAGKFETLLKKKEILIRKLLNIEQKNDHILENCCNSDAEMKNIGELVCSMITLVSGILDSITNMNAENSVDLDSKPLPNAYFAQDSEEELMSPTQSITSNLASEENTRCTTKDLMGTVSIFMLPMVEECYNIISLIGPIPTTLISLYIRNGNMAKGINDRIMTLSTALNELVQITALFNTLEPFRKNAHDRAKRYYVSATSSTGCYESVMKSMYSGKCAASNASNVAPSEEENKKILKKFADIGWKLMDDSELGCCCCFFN
Method: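 Universal 'all 10-mer' protein binding microarrays (Agilent AMADID 015681) probed with GST-tagged S. cerevisiae TFs (full-length or DBD) made by in vitro transcription/translation (PURExpress), about 100-200 nM. Bound TF was detected with fluorescent anti-GST. Each ungapped 8-mer (which stands for itself and its reverse complement) is scored by the PBM enrichment score (E-score), a modified Wilcoxon-Mann-Whitney statistic from -0.5 to +0.5, computed with the Universal PBM Analysis Suite. Scale: above 0.35 generally sequence-specific binding.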

Going from ATTCATTA to GTTCATTA, the “PBM E-score” value falls from 0.263 to 0.221.

First: ATTGGTGC
Second: ATACTTTG
The “PBM E-score” value of the first is lower: 0.0298 for the first, 0.297 for the second.

Compared with ATACTTTA, ATACTTTC is lower in “PBM E-score” value: 0.23 for the first, 0.177 for the second.

Compared with AGCCAGGG, ACGGAAAA is higher in “PBM E-score” value: -0.362 for the first, 0.422 for the second.

First: ACAGAAAT
Second: ACGGAAAT
The “PBM E-score” value of the first is lower: 0.137 for the first, 0.313 for the second.

First: ACGGAAAG
Second: CCGGAAAG
The “PBM E-score” value of the first is higher: 0.0247 for the first, -0.0245 for the second.

Compared with GCGGGAAA, ACGGAAAC is lower in “PBM E-score” value: 0.128 for the first, -0.12 for the second.

Going from ACGGGAAT to CCGGAAAA, the “PBM E-score” value rises from 0.0676 to 0.44.

First: GCGGAAAA
Second: GCGGAAAC
The “PBM E-score” value of the first is higher: 0.396 for the first, -0.191 for the second.

Compared with CCGGAAAC, AGGACGGC is lower in “PBM E-score” value: 0.14 for the first, -0.235 for the second.

Going from GAGAGTCA to CGTCCTCC, the “PBM E-score” value falls from -0.0369 to -0.314.

Going from GAGAGATC to TCGGGAAA, the “PBM E-score” value rises from -0.00339 to 0.253.

First: TCGGAAAA
Second: TCAGAAAA
The “PBM E-score” value of the first is higher: 0.424 for the first, 0.0198 for the second.

First: CCTTGGCC
Second: CAACATCC
The “PBM E-score” value of the first is lower: -0.318 for the first, -0.07 for the second.

Going from GAACATCC to AAACATCC, the “PBM E-score” value falls from 0.303 to 0.192.

First: CAGAGCGA
Second: TGGGTGAA
The “PBM E-score” value of the first is lower: 0.105 for the first, 0.15 for the second.

Going from ATAAGGAA to ATAAGGAT, the “PBM E-score” value rises from 0.0859 to 0.297.

Going from ATAAGGAC to CCGAAGGC, the “PBM E-score” value falls from -0.0427 to -0.11.

Going from ATTCTGGC to CGTATAAC, the “PBM E-score” value rises from -0.217 to 0.0815.

Compared with TGCATAAA, CATATAAG is lower in “PBM E-score” value: 0.218 for the first, 0.114 for the second.

Compared with CATATAAA, AGCATAAA is lower in “PBM E-score” value: 0.174 for the first, 0.141 for the second.

Compared with CGTATAAA, AATATAAG is higher in “PBM E-score” value: 0.291 for the first, 0.295 for the second.

First: AGTATAAA
Second: AATATAAA
The “PBM E-score” value of the first is lower: 0.266 for the first, 0.344 for the second.

Compared with CGCATAAA, AATATAAT is lower in “PBM E-score” value: 0.297 for the first, 0.236 for the second.

Going from TATATAAA to AATACTTC, the “PBM E-score” value falls from 0.282 to 0.21.

Compared with AACTAGAC, GTGGTAGA is lower in “PBM E-score” value: 0.0442 for the first, -0.158 for the second.

Compared with CGGTGAGC, AGCTGACA is higher in “PBM E-score” value: -0.26 for the first, -0.103 for the second.

Going from CCCACAAA to AGTAAGAC, the “PBM E-score” value falls from 0.0286 to -0.00585.

Compared with ATAACTGC, TGAAGAAA is lower in “PBM E-score” value: 0.193 for the first, 0.134 for the second.

Compared with CCAAGTCA, CAGTGCAG is lower in “PBM E-score” value: -0.0141 for the first, -0.0894 for the second.

Compared with TCGGAAGA, CCGGAAGC is lower in “PBM E-score” value: 0.193 for the first, 0.0751 for the second.

First: CCGGAAGG
Second: ACGGAAGA
The “PBM E-score” value of the first is lower: 0.0448 for the first, 0.338 for the second.

Compared with CCGGAAGA, ACGGAAGT is lower in “PBM E-score” value: 0.404 for the first, 0.0483 for the second.

First: AGTCACCG
Second: TACTGCCA
The “PBM E-score” value of the first is lower: -0.104 for the first, 0.038 for the second.

Going from AATCACCA to TATCACCA, the “PBM E-score” value falls from 0.295 to 0.0892.

First: AATCACCG
Second: AGACTGCC
The “PBM E-score” value of the first is higher: -0.0481 for the first, -0.219 for the second.

Going from CAGTTATA to GATTTTTA, the “PBM E-score” value rises from 0.074 to 0.209.

First: CATATTTA
Second: GATATTTA
The “PBM E-score” value of the first is lower: 0.28 for the first, 0.338 for the second.

Going from GCTATTTA to AATATTTG, the “PBM E-score” value rises from 0.132 to 0.232.

First: CCTATTTC
Second: AATATTTC
The “PBM E-score” value of the first is lower: 0.124 for the first, 0.34 for the second.

Compared with CATATTTC, AATATTTA is higher in “PBM E-score” value: 0.213 for the first, 0.318 for the second.

Going from CGCTCTAA to CCAAAGAG, the “PBM E-score” value rises from -0.0524 to -0.0366.

Going from CCCACCAC to CCATACGA, the “PBM E-score” value rises from -0.0659 to 0.0671.
